Here are results for five compounds from PubChem BioAssay.

The target in one test is Albumin (Bos taurus) (UniProt P02769). Put plainly: bovine serum albumin binders on microarray, profiling panel, artefact control for SMM control protein annotation, biochemical, small-molecule microarray, Alexa647 label, 635/667 nm fluorescence (AID 1118).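 Note: score merges 667 nm emission intensity and signal-to-noise per printed compound spot.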 As to conditions: BSA-A647 binding, fluorescence 635 nm, higher = more signal.
Test [1] in a line: small-molecule microarray binders of probe aXIP, primary screen, biochemical, NeuroSMM set, 635/667 nm fluorescence (AID 1119).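 Note: probe is the protein aXip251-270 applied at 1 µg/mL to compound-printed slides; binding of probe to printed compounds measured as 667 nm fluorescence plus signal to noise.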 The following applies: higher = more signal, called active from +8 up or from −8 down.
Test [2] in a line: small-molecule binders of probe aNOTCH3, primary screen, biochemical, small-molecule microarray, 635/667 nm fluorescence (AID 1120).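 Note: probe is a biotin-tagged antibody raised against NOTCH3 rather than NOTCH3 protein; score merges spot fluorescence near 667 nm with spot signal to noise.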 The following applies: higher = more signal.
Test [3] is described as follows: small-molecule binders of probe aNOTCH2, primary screen, biochemical, small-molecule microarray, 635/667 nm fluorescence (AID 1121).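 Note: score merges feature fluorescence read at 667 nm with its signal to noise.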 As to conditions: higher = more signal.
Test [4] addresses Carbonic anhydrase 2 (Homo sapiens) (UniProt P00918). Kind of test: CAII small-molecule binders, profiling panel, biochemical, small-molecule microarray, Alexa647-labelled CAII (AID 1122). The following applies: CAII-A647 binding fluorescence, higher = more signal.
Test [5] is described as follows: COS7 lysate on small-molecule microarray, probe aHis, 635 nm (AID 1123).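 Note: z-score combines 667nm fluorescence intensity with signal-to-noise per printed compound spot.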 The following applies: COS7 cell lysate, fluorescence, higher = more signal.
Test [6] can be described thus: compound binding in COS7 lysate, probe aLAP1, primary screen, cell lysate, small-molecule microarray (AID 1124).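 Note: lysate comes from COS7 cells expressing LAP1 and is applied at 0.3 µg/mL; score merges spot fluorescence near 667 nm with signal-to-noise over triplicate slides.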 The following applies: probe aLAP1, fluorescence, higher = more signal.
A further test deals with Sam68 (KHDRBS1). Kind of test: Sam68 small-molecule binders, primary screen, biochemical, small-molecule microarray, 635 nm fluorescence (AID 1125).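 Note: score merges 667 nm channel intensity with signal to noise over triplicate slides.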 As to conditions: small-molecule microarray binding, higher = more signal.
Test [7] has as its system Chordin-like protein 2 (CHRDL2). Put plainly: CHRDL2 small-molecule binders, primary screen, biochemical, small-molecule microarray, 635 nm fluorescence (AID 1126).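 Note: printed compound slides probed with Chrdl2 protein at 4 µg/mL for 1 h at 4 C; score merges 667 nm emission intensity with signal to noise over three replicate slides.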 The following applies: small-molecule microarray binding, fluorescence 635 nm; higher = more signal.
For test [8], the target named is Concanavalin-A (Canavalia ensiformis) (UniProt P02866). Kind of test: ConA small-molecule binders, primary screen, artefact control for SMM control protein annotation, biochemical, small-molecule microarray, Alexa647 label, 635 nm (AID 1127).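 Note: z combines 667 nm emission intensity with signal-to-noise across three replicate slides.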 The following applies: ConA-A647 binding fluorescence, higher = more signal.
Test [9] in a line: anti-His antibody binders, primary screen, artefact control for SMM control protein annotation, biochemical, small-molecule microarray, 635 nm fluorescence (AID 1128).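 Note: score merges feature fluorescence with signal-to-noise for each printed compound spot.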 As to conditions: anti-His Alexa647 antibody binding, higher = more signal.
The test system of test [10] is Human papillomavirus type 1a E7 protein (residues 1-88). Put plainly: HPV1a E7 small-molecule binders, primary screen, biochemical, small-molecule microarray, residues 1-88, 635 nm (AID 1129). As to conditions: small-molecule microarray binding, fluorescence 635 nm; higher = more signal.
Test [11] has as its target Focal adhesion kinase 1 (Homo sapiens) (UniProt Q05397). Put plainly: small-molecule microarray binders of FAK, primary screen, biochemical, 635/667 nm fluorescence, BSA, DTT (AID 1130).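 Note: composite of spot emission at 667 nm and signal to noise over triplicate slides.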 The following applies: PTK2 binding, 635 nm fluorescence, higher = more signal.
The test system of test [12] is Fibrinogen (Alexa647-labelled). Put plainly: fibrinogen binders on compound microarrays, profiling panel, artefact control for SMM control-protein annotation, biochemical, small-molecule microarray, 635/667 nm fluorescence (AID 1131).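 Note: z-score merges 667 nm fluorescence with per-spot signal-to-noise over triplicate slides.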 The following applies: fibrinogen-A647 binding fluorescence, higher = more signal.
For test [13], the target named is Follistatin (Homo sapiens) (UniProt P19883). Kind of test: follistatin binders on small-molecule microarrays, primary screen, biochemical, small-molecule microarray, 635/667 nm fluorescence (AID 1132). The following applies: FST binding, 635 nm fluorescence, higher = more signal.
Test [14] addresses Fibroblast growth factor 2 (Homo sapiens) (UniProt P09038). Kind of test: FGF2 binders on small-molecule microarrays, primary screen, biochemical, small-molecule microarray, 635/667 nm fluorescence (AID 1133). The following applies: small-molecule microarray binding, FGF2, fluorescence 635/667; higher = more signal.
The nature of test [15]: mitochondrial membrane potential change in A549 cells, profiling panel, cell-based, JC-1 fluorescence, basal, 24 h, 100 nL (AID 1138).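 Note: A549 lung adenocarcinoma cells under basal conditions with no added stimulus; test concentration not given here.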 The following applies: higher = more signal.
Another test has as its system Lefty1. Put plainly: Lefty1 binders on small-molecule microarrays, primary screen, biochemical, small-molecule microarray, 635/667 nm fluorescence (AID 1139). The following applies: small-molecule microarray binding, fluorescence 635/667; higher = more signal.
Test [16] has as its system wheat germ agglutinin (Triticum aestivum), Alexa647-labelled. Put plainly: wheat germ agglutinin binders on compound microarrays, profiling panel, artefact control for SMM control-protein annotation, biochemical, small-molecule microarray, 635/667 nm fluorescence (AID 1140).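 Note: score merges 667 nm feature emission with signal to noise over triplicate slides.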 The following applies: WGA-A647 binding, 635 nm fluorescence, higher = more signal.
Test [17] concerns the target Luciferin 4-monooxygenase (Photinus pyralis) (UniProt P08659). Kind of test: firefly luciferase enzyme inhibitors, primary screen, biochemical, luminescence, purified enzyme, 2006 set (AID 1141).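 Note: cell-free assay with purified firefly luciferase at 100 ng per well in PBS; test concentration not given here.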 As to conditions: SteadyGlo luminescence, 30 min, higher = more signal, called active from +8 up or from −8 down.

Active and inactive are the calls of the source.

Sequence of Fibroblast growth factor 2 (Homo sapiens) (P09038 whole entry, looked up): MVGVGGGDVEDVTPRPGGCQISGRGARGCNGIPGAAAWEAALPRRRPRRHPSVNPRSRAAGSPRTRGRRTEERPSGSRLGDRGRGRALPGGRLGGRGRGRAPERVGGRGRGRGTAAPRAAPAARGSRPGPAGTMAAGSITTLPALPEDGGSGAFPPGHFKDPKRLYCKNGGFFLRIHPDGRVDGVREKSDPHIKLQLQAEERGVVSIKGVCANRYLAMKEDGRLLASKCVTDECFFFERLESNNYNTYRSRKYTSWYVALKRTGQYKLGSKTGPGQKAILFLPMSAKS
Sequence of Albumin (Bos taurus) (P02769 whole entry, looked up): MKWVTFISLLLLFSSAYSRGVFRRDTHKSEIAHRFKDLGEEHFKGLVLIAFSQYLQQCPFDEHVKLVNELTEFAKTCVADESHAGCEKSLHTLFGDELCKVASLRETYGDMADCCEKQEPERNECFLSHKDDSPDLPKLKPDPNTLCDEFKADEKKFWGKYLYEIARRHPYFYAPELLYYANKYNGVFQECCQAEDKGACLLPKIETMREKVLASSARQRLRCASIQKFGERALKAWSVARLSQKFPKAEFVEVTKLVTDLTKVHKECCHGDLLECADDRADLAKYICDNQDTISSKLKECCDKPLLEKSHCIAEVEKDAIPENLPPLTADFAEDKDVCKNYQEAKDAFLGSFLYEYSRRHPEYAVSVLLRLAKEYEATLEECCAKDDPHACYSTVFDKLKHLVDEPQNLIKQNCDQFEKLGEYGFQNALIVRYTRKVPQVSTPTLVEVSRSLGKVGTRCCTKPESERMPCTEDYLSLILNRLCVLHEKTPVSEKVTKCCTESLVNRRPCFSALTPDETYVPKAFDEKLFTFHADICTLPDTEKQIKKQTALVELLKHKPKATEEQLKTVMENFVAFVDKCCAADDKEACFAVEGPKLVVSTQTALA
Sequence of Focal adhesion kinase 1 (Homo sapiens) (Q05397 whole entry, looked up): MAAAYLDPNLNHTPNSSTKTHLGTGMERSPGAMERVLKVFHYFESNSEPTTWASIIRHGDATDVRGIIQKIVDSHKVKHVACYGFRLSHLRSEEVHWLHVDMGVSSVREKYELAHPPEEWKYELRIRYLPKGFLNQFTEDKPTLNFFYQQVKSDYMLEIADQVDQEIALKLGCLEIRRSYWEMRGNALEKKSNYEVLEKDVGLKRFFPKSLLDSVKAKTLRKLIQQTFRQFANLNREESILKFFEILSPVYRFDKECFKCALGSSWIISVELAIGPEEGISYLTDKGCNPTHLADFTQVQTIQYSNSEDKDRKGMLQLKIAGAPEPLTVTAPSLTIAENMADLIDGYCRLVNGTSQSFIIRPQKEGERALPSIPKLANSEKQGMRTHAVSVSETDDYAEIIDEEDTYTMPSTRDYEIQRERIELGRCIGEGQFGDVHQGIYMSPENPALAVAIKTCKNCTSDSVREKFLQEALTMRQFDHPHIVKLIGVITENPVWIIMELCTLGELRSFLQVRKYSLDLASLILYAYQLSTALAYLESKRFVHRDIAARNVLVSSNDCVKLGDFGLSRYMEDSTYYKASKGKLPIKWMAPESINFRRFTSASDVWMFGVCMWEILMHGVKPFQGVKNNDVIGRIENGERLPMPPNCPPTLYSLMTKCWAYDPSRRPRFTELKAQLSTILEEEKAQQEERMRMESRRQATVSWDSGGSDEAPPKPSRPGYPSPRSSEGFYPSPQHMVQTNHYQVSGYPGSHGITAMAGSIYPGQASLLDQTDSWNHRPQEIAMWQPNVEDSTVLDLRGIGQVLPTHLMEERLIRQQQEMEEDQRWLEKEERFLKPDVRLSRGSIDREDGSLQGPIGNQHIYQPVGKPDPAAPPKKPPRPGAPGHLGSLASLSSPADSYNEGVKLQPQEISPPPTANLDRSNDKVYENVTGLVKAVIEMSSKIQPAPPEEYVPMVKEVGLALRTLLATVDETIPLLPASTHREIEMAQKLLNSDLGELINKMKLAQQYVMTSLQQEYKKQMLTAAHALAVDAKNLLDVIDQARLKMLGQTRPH
Sequence of Concanavalin-A (Canavalia ensiformis) (P02866 whole entry, looked up): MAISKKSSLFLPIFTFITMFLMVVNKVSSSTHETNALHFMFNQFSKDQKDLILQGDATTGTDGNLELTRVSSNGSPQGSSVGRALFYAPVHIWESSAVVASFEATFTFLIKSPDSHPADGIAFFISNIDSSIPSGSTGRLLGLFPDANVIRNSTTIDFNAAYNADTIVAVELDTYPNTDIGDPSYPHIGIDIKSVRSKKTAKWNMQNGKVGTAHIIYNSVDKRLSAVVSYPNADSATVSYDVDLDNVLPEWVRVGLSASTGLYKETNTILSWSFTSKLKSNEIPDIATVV
Sequence of Luciferin 4-monooxygenase (Photinus pyralis) (P08659 whole entry, looked up): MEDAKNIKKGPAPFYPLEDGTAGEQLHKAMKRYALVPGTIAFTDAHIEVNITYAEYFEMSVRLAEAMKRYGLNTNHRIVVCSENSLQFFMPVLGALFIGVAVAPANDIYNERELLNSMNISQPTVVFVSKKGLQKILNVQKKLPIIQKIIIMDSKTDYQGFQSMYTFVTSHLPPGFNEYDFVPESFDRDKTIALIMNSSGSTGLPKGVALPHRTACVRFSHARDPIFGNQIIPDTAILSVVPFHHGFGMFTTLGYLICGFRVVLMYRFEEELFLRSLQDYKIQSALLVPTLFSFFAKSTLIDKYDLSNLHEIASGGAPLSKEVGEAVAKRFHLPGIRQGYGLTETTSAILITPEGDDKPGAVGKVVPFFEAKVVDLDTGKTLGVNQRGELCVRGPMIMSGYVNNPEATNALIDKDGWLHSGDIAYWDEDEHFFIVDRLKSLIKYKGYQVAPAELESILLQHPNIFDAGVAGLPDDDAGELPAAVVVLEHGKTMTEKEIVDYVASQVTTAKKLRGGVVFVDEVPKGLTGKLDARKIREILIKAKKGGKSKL
Sequence of Follistatin (Homo sapiens) (P19883 whole entry, looked up): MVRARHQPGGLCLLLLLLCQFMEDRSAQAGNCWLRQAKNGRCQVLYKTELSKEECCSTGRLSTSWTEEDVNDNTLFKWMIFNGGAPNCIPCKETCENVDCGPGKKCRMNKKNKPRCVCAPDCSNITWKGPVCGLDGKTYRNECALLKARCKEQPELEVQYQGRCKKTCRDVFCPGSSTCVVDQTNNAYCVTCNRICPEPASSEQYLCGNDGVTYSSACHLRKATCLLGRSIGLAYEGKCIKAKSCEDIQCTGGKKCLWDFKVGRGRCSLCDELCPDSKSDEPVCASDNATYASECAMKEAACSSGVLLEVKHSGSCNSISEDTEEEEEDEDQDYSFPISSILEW

For `CCOC(=O)[C@H](Cc1ccccc1)NC(=O)CCC1CC(OC(=O)NCc2ccc3c(c2)OCO3)CC2(CCCC(COC(=O)NCCCN3CCCC3=O)O2)O1` (stereo not given in full), the composite z-score with Albumin (Bos taurus) is 0.613; in test [2] it was -0.0204; in test [3], -0.179; in [4], 0.454; in test [5], 1.27; in test [6] it was 0.334. Besides, the composite z-score was 1.32 in the test on Sam68 (KHDRBS1); 0.329 in [7]; 1.1 in [8]; 0.556 in test [9]; 0.959 in test [10]; 0.28 in test [11]. Moreover, the composite z-score came to 0.87 in [12]; 0.72 in [13]; 0.537 in test [14]; 0.428 in the test with Lefty1; 0.305 in [16]. In addition, in test [1], the composite Z-score is 0.581 (inactive). Besides, the z-score in test [15] was 0.232; in test [17], 1.12 (inactive).

Regarding `CC(=O)OC[C@H]1O[C@@H](ON=C(C)C)[C@H](OC(C)=O)[C@@H](OC(C)=O)[C@@H]1OC(C)=O`, the composite z-score with Albumin (Bos taurus) was -0.727; in test [2], -0.0178; in [3], -0.0272; in test [4] it was -0.755; in test [5] it was -0.775; in [6], 0.694. Besides, the composite z-score was -0.743 in the test on Sam68 (KHDRBS1); -0.736 in [7]; -1.09 in test [8]; 0.759 in [9]; -1.41 in test [10]; -0.242 in [11]. Moreover, the composite z-score is -0.515 in test [12]; -1.27 in [13]; -0.109 in test [14]; -1.03 in the test on Lefty1; -0.88 in [16]. Further, the composite Z-score in [1] is -1.02 (inactive). Besides, the z-score in [15] was -0.191; in test [17], 0.316 (inactive).

For the compound `CC(CCN1CCCc2nc(C)c(C)cc21)=NOC[C@@H](C)[C@H](OCc1ccccc1)C(C)C`, the composite z-score with Albumin (Bos taurus) was -0.453; in [2], -0.0918; in test [3], -0.0878; in [4], -0.358; in test [5] it was 0.816; in test [6], -0.432. For the same compound, the composite z-score in the test with Sam68 (KHDRBS1) was -0.818; in test [7], -0.621; in test [8], -0.691; in [9] it was 2.52; in [10] it was -0.703; in [11] it was -0.0748. For the same compound, the composite z-score in test [12] was -0.9; in test [13] it was -0.516; in test [14], -0.165; with Lefty1 it was 0.241; in test [16], -0.606. Further, the composite Z-score in test [1] is 0.081 (inactive). The z-score in test [15] was 1.37; in test [17] it was -1.14 (inactive).

On to `CC(CCN1CCCc2nc(C)c(C)cc21)=NOC[C@@H](O)COCc1ccco1`, for which the composite z-score was -1.47 with Albumin (Bos taurus); 1.67 in test [2]; 0.826 in test [3]; -0.702 in test [4]; 1.37 in [5]; 0.602 in test [6]. Moreover, the composite z-score with Sam68 (KHDRBS1) is -0.109; in test [7], 1.58; in test [8], -1.09; in test [9], 0.215; in test [10], -2.13; in test [11], 2.27. In addition, the composite z-score in test [12] is -2.04; in [13], 1.55; in [14], 2.19; with Lefty1 it was 1.86; in test [16], -0.949. Moreover, the composite Z-score in test [1] is 5.36 (inactive). The z-score in test [15] was 0.694; in test [17], -1.59 (inactive).

For `CCOC(=O)NN=C1C[C@@H](O)[C@@H](O)[C@@H]2[C@@H]3C(=O)N(CC)C(=O)[C@@H]3CC[C@H]12`, the composite z-score with Albumin (Bos taurus) is 0.541; in test [2], -0.0879; in test [3] it was -0.126; in test [4], 0.448; in test [5], 0.0053; in [6], -0.0396. In addition, the composite z-score in the test with Sam68 (KHDRBS1) was -0.221; in test [7], 0.202; in [8] it was 0.173; in test [9], 0.241; in test [10], -0.351; in [11] it was 0.105. Moreover, the composite z-score is 0.569 in [12]; -0.408 in [13]; 0.0278 in test [14]; 0.0358 in the test with Lefty1; 0.195 in test [16]. Moreover, the composite Z-score in test [1] was -0.415 (inactive). Also, the z-score was -0.00768 in test [15] and -0.557 (inactive) in test [17].
